Measured values reported in PubChem BioAssay AID1159580 (chemical genetic matrix, 2015).
Where “and” joins values, the source holds several entries; their conditions need not be identical. Identical values can stand only once. Among all 5,500 compounds or so, about 2,000 (36%) were called active. Inconclusive results (about 18%) are left out. The list shows a part of the results. A number with no mark means an inactive call. Rule as the data show it: active = normalized growth mostly below about 0.91 (no sharp cut-off); inconclusive = no clear call, values can overlap the other calls; inactive = mostly above about 0.92.

Experiment: chemical genetic growth profiling, strain panel (AID 1159580);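 also: tested at 20 µM; growth read once vehicle control cultures reached saturation at 30 °C; 1 = growth at the plate median or of vehicle wells; lower values mean less growth of the strain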
Conditions: S. cerevisiae deletion strains, growth OD

For `Nc1ncnc2c1ncn2C1O[C@H](COP(=O)(O)O)[C@@H](O)[C@H]1O` (stereo partly specified), the normalized growth (locus YAL013W, strain DEP1, active compounds read low) was 1.01, the normalized growth (locus YAL021C, strain ccr4, active compounds read low) was 0.996 and the normalized growth (locus YAL026C, strain drs2, active compounds read low) was 1. The normalized growth (locus YAL030W, strain snc1, active compounds read low) was 0.997, the normalized growth (locus YBL061C, strain skt5, active compounds read low) was 0.999 and the normalized growth (locus YBR009C, strain hhf1, active compounds read low) was 0.95. The normalized growth (locus YBR021W, strain FUR4, active compounds read low) was 1.01, the normalized growth (locus YBR023C, strain chs3, active compounds read low) was 0.99 and the normalized growth (locus YBR171W, strain sec66, active compounds read low) was 1. For the same compound, the normalized growth (locus YBR229C, strain ROT2, active compounds read low) was 1.01, the normalized growth (locus YBR231C, strain swc5, active compounds read low) was 1.01 and the normalized growth (locus YBR279W, strain paf1, active compounds read low) was 0.999. The normalized growth (locus YCL011C, strain gbp2, active compounds read low) was 0.991, the normalized growth (locus YCL016C, strain dcc1, active compounds read low) was 0.982 and the normalized growth (locus YCL029C, strain bik1, active compounds read low) was 0.523 (active). The normalized growth (locus YCL069W, strain vba3, active compounds read low) was 0.996, the normalized growth (locus YCR088W, strain abp1, active compounds read low) was 0.988 and the normalized growth (locus YDL005C, strain med2, active compounds read low) was 1.03. For the same compound, the normalized growth (locus YDL035C, strain GPR1, active compounds read low) was 1.04, the normalized growth (locus YDL040C, strain nat1, active compounds read low) was 1 and the normalized growth (locus YDL074C, strain BRE1, active compounds read low) was 1.03. It also gave a normalized growth (locus YDL101C, strain DUN1, active compounds read low) of 1.01, a normalized growth (locus YDL134C, strain PPH21, active compounds read low) of 1.02 and a normalized growth (locus YDL185W, strain tfp1, active compounds read low) of 0.992. For the same compound, the normalized growth (locus YDL192W, strain arf1, active compounds read low) was 0.811 (active), the normalized growth (locus YDR001C, strain nth1, active compounds read low) was 0.997 and the normalized growth (locus YDR069C, strain doa4, active compounds read low) was 1.04. The normalized growth (locus YDR101C, strain arx1, active compounds read low) was 0.589 (active), the normalized growth (locus YDR137W, strain rgp1, active compounds read low) was 1 and the normalized growth (locus YDR150W, strain NUM1, active compounds read low) was 1.02. The normalized growth (locus YDR159W, strain sac3, active compounds read low) was 0.95, the normalized growth (locus YDR162C, strain NBP2, active compounds read low) was 1.01 and the normalized growth (locus YDR195W, strain ref2) was 1.01. The normalized growth (locus YDR297W, strain sur2, active compounds read low) was 1.01, the normalized growth (locus YDR318W, strain mcm21, active compounds read low) was 0.73 (active) and the normalized growth (locus YDR334W, strain swr1, active compounds read low) was 1. For the same compound, the normalized growth (locus YDR335W, strain msn5, active compounds read low) was 1, the normalized growth (locus YDR388W, active compounds read low) was 0.209 (active) and the normalized growth (locus YDR392W, strain spt3, active compounds read low) was 0.95. For the same compound, the normalized growth (locus YDR502C, strain sam2, active compounds read low) was 0.632 (active), the normalized growth (locus YEL003W, strain gim4, active compounds read low) was 1 and the normalized growth (locus YEL037C, strain rad23, active compounds read low) was 0.993. The normalized growth (locus YEL061C, strain CIN8 (second series), active compounds read low) was 1, the normalized growth (locus YEL061C, strain CIN8, active compounds read low) was 1.01 and the normalized growth (locus YER015W, strain faa2, active compounds read low) was 0.987. The normalized growth (locus YER016W, strain bim1, active compounds read low) was 0.97, the normalized growth (locus YER110C, active compounds read low) was 0.798 (active) and the normalized growth (locus YER111C, strain swi4, active compounds read low) was 0.991. For the same compound, the normalized growth (locus YER155C, strain BEM2 (second series), active compounds read low) was 1.05, the normalized growth (locus YER155C, strain BEM2, active compounds read low) was 1.01 and the normalized growth (locus YER167W, strain BCK2, active compounds read low) was 1.03. For the same compound, the normalized growth (locus YFR010W, strain ubp6, active compounds read low) was 1.01, the normalized growth (locus YGL078C, strain dbp3, active compounds read low) was 0.993 and the normalized growth (locus YGL086W, strain mad1, active compounds read low) was 0.74 (active). The normalized growth (locus YGL167C, strain pmr1, active compounds read low) was 1, the normalized growth (locus YGL173C, strain kem1, active compounds read low) was 0.995 and the normalized growth (locus YGL227W, strain vid30, active compounds read low) was 1.01. The normalized growth (locus YGL240W, strain doc1, active compounds read low) was 1.04, the normalized growth (locus YGL248W, strain PDE1, active compounds read low) was 1.02 and the normalized growth (locus YGL253W, strain hxk2, active compounds read low) was 0.972. For the same compound, the normalized growth (locus YGR078C, strain PAC10, active compounds read low) was 1.02, the normalized growth (locus YGR135W, strain pre9, active compounds read low) was 0.776 (active) and the normalized growth (locus YGR229C, strain SMI1, active compounds read low) was 1.03. It also gave a normalized growth (locus YGR252W, strain gcn5, active compounds read low) of 0.987, a normalized growth (locus YHR013C, strain ard1, active compounds read low) of 0.965 and a normalized growth (locus YHR027C, strain rpn1, active compounds read low) of 1. The normalized growth (locus YHR030C, strain SLT2, active compounds read low) was 1.01, the normalized growth (locus YHR079C, strain IRE1 (second series), active compounds read low) was 0.345 (active) and the normalized growth (locus YHR079C, strain IRE1, active compounds read low) was 1.02. For the same compound, the normalized growth (locus YHR094C, strain hxt1, active compounds read low) was 0.955, the normalized growth (locus YHR129C, strain ARP1, active compounds read low) was 1.01 and the normalized growth (locus YHR142W, strain chs7, active compounds read low) was 1.01. For the same compound, the normalized growth (locus YHR200W, strain rpn10, active compounds read low) was 0.911 (active), the normalized growth (locus YIL066C, strain RNR3, active compounds read low) was 1.03 and the normalized growth (locus YIL073C, strain SPO22, active compounds read low) was 1.03. For the same compound, the normalized growth (locus YIL125W, strain kgd1, active compounds read low) was 0.999, the normalized growth (locus YIR030C, strain dcg1, active compounds read low) was 0.648 (active) and the normalized growth (locus YJL092W, strain hpr5, active compounds read low) was 1. The normalized growth (locus YJL095W, strain BCK1 (second series), active compounds read low) was 0.996, the normalized growth (locus YJL095W, strain BCK1, active compounds read low) was 0.99 and 0.989 and the normalized growth (locus YJL115W, strain asf1, active compounds read low) was 0.998. For the same compound, the normalized growth (locus YJL129C, strain trk1, active compounds read low) was 1, the normalized growth (locus YJL134W, strain LCB3, active compounds read low) was 1.01 and the normalized growth (locus YJL154C, strain vps35, active compounds read low) was 0.999. For the same compound, the normalized growth (locus YJL164C, strain tpk1, active compounds read low) was 0.967, the normalized growth (locus YJL166W, strain qcr8, active compounds read low) was 1.03 and the normalized growth (locus YJL168C, strain set2, active compounds read low) was 0.927 (active). The normalized growth (locus YJL187C, strain SWE1 (second series), active compounds read low) was 1.03, the normalized growth (locus YJL187C, strain SWE1, active compounds read low) was 0.996 and the normalized growth (locus YJR043C, strain POL32, active compounds read low) was 1. The normalized growth (locus YJR066W, strain TOR1, active compounds read low) was 0.965.
